Source: PubChem BioAssay (National Center for Advancing Translational Sciences (NCATS))
LASV entry inh: qHTS for Inhibitors of binding or entry into cells for Lassa Virus; Lassa virus pseudotyped entry inhibition, cell-based qHTS; Potency, µM (highest dose often 49.2 µM), for the others: top-dose activity change, negative = inhibition, actives largely listed as inhibitors; hit rate 4.1% among 18,000; AID 720533, 2013
Marburg entry: qHTS for Inhibitors of binding or entry into cells for Marburg Virus; hit rate 6.5% among 18,000; Marburg virus pseudotype entry/binding inhibition, cell-based; Potency, µM (highest dose often 49.2 µM), without a hit: at the top dose activity change, negative = inhibition, most hits filed as inhibitors; AID 720532, 2013
* hit, by the source's call; ? = inconclusive; . = not tested or not shown; ! = repeats disagree; [ ] = dose if it differs, or a comment. Only some compounds are listed: those with a hit (about 7.1% of all), similar ones and a draw of the others. The call rests on the fitted dose curve; tested in HEK293 cells. On the % scale 0 is the no-effect control and ±100 the full control effect; potency means the concentration at half of the fitted maximal effect.

SMILES | LASV entry inh | Marburg entry
Nc1nc(N)c(N=O)c(OCC2CCCCC2)n1 | -5% | 11µM*
Cc1cc(C)cc(C(=O)OC2C[C@H]3CC[C@@H](C2)N3C)c1 (some centres not stated) | ? | 11µM*
O=C1[C@@H]2[C@H]3[C@H](O)[C@H](O)CC(=NOC[C@@H](O)COCc4ccco4)[C@H]3CC[C@H]2C(=O)N1c1ccc(F)cc1F | 12%[8.59 µM] | 14%[8.59 µM]
C[C@@H]1C[C@@H]([C@H](O)CC2CC(=O)NC(=O)C2)C(=O)[C@@H](C)C1 | 2.8µM* | 3.2µM*
COC1=C[C@H](C(=O)NCCOC(C)=O)[C@@]2(C)Cc3ccccc3[C@@H]2CC1=O | -15%[8.59 µM] | -10%[8.59 µM]
NCCc1cnc[nH]1 | 0% | 1%
CCCCCc1cc(O)c2c(c1)OC(C)(C)c1ccc(C)cc1-2 | 32µM* | ?
CCC1CC2C=CCS[P@](=O)(O2)O1 (some centres not stated) | -31% | 18%
COc1c(O)cc2c(=O)oc3c(OC)c(O)cc4c(=O)oc1c2c34 | -1% | -12%
CC(CCN1CCCCc2nc(C)c(C)cc21)=NO[C@H](C)CN1CCCc2nc(C)c(C)cc21 | -12%[8.59 µM] | ?
COC1=CC2C(=O)C(C1=O)[C@H](c1ccccc1)[C@H]2C (some centres not stated) | 1%[8.59 µM] | -3%[8.59 µM]
CCCCCCC[n+]1ccc(-c2cc[n+](CCCCCCC)cc2)cc1 | -20% | -1%
CC(CCN1CCCc2nc(C)c(C)cc21)=NOC[C@@H](O)[C@H]1O[C@@H]2OC(C)(C)O[C@H]2[C@@H]1O | 35%[8.59 µM] | -8%[8.59 µM]
CC(=O)N[C@@H](CSC/C=C(\C)CCC=C(C)C)C(=O)O | 4% | 17%
CCCCOc1cc(C(=O)OCCN(CC)CC)ccc1N | -15%[17.8 µM] | -16%[17.8 µM]
NS(=O)(=O)c1ccc(N=Nc2c(O)[nH]c3ccc(C(=O)NCCCn4ccnc4)cc23)cc1 | ? | -12%
O=S1(=O)c2cccc(Cl)c2OC[C@H](c2ccccc2)N1Cc1ccc(F)cc1F | -6% | ?
O=C(OCC(O)CO)c1ccccc1Nc1ccnc2cc(Cl)ccc12 (configuration not stated) | -13% | -11%
N#Cc1ccc2c(c1)N(CCCN1CCC(O)CC1)c1ccccc1S2 | -9% | 20µM*
CCOC(=O)CN1C(=O)[C@]2(O[C@H](COc3ccccc3)CC3=C2CCC3)c2ccccc21 | -15%[8.59 µM] | 30%[8.59 µM]
COc1cccc([C@@H]2Oc3ccc(OC)cc3C(=O)[C@@H]2OC(=O)N[C@H]2CCCc3ccccc32)c1 | 23%[8.59 µM] | 16%[8.59 µM]
CC(=O)C1=C(C)N(Cc2ccccc2)C(=O)NC1CCc1ccccc1 (configuration not stated) | . | 14%[8.59 µM]
O=C(Nc1n[nH]c2nnc(-c3cccnc3)cc12)C1CC1 | -25% | ?
[Cl-].[Cl-].[Hg+2] | 3.2µM* | 2.8µM*
CCN(CC)CCOC(=O)C1(c2ccccc2)CCCC1 | -25% | -31%
SMILES | LASV entry inh | Marburg entry
COC[C@@H](OC(C)=O)[C@H]1OCc2ccccc2[C@H]1C=Cc1ccccc1 | -4%[8.59 µM] | 1%[8.59 µM]
CN(C)c1ccc(-c2nccc(NCc3ccccc3)n2)cc1 | -18% | ?
Cc1ccccc1CNc1ncnc2c1ncn2[C@@H]1O[C@H](CO)[C@@H](O)[C@H]1O | -4% | 25%
COc1ccc2c(c1)-c1nc(-n3ncc(C(=O)N(C)CC4CCCN(C)C4)c3C)ncc1CC2 (configuration not stated) | -5% | ?
C=CCC(C)(O)c1cccc(C(F)(F)F)c1 (configuration not stated) | -10% | 3%
COC(=O)C1=C(C)N(Cc2ccccc2)C(=NCc2ccc3c(c2)OCO3)NC1CCc1ccccc1 (configuration not stated) | . | -12%[8.59 µM]
O=C(C=Cc1ccccc1)N1CCC[C@H]1CO | 3%[8.59 µM] | 43%[8.59 µM]
C=CCOC(=O)N[C@H](c1ccccc1)[C@H](C)C=CCC(=O)OC | 7%[8.59 µM] | 9%[8.59 µM]
COc1ccc2c(c1)[C@@]13CCCCC1[C@@H](C2)N(C)CC3 (some centres not stated) | ? | 8.9µM*
O=S1(=O)c2ccc(Br)cc2N2CCC[C@@H]2CN1Cc1ccc(Cl)cc1 | 1% | ?
C[C@@]12CCC(O)C[C@H]1CCC1C2CC[C@]2(C)C(=O)CCC12 (some centres not stated) | -3% | -17%
CC(=O)OC1CC(OC2C(O)CC(OC3C(O)CC(OC4CCC5(C)C(CCC6C5CC(O)C5(C)C(C7=CC(=O)OC7)CCC65O)C4)OC3C)OC2C)OC(C)C1OC1OC(CO)C(O)C(O)C1O (configuration not stated) | 0.32µM* | 0.28µM*
CC(=O)[C@]12[C@H](c3ccccc3)[C@@H]3CCN(C(=O)N[C@H]1c1ccccc1)[C@@]32C | -1%[8.59 µM] | -11%[8.59 µM]
O=C1OC2(CCCCC2)CC2=C1[C@H]1O[C@](c3ccsc3)(Cc3c1ccc1ccccc31)O2 | 6%[8.59 µM] | 2%[8.59 µM]
O=C(Nc1ccc(C(=O)Nc2ccc(C(=O)Nc3ccc(S(=O)(=O)O)c4cc(S(=O)(=O)O)cc(S(=O)(=O)O)c34)cc2)cc1)Nc1ccc(C(=O)Nc2ccc(C(=O)Nc3ccc(S(=O)(=O)O)c4cc(S(=O)(=O)O)cc(S(=O)(=O)O)c34)cc2)cc1 | 5% | 4µM*
CCCCC/C=C\C/C=C\C/C=C\CCCCCCC(=O)NC(C)C(=O)O (configuration not stated) | 3% | -4%
C[C@@H]([C@H](O)c1ccc(O)cc1)N1CCC(Cc2ccccc2)CC1 | -8% | ?
Cc1c(C(=O)NCCN2CCC(c3ccccc3)CC2)cnn1-c1nccc(-c2cccs2)n1 | -26% | 13µM*
CCCCc1c(O)n(-c2ccccc2)[nH]c1=O | 10µM* | -2%
Nc1ncnc2c1nc(Br)n2C1OC(CO)C(O)C1O (configuration not stated) | ? | -22%
CC(CCC(=O)OC[C@H]1O[C@H](C#Cc2ccccc2)C=C[C@H]1Oc1ccc(C)cc1)=NOC[C@@H](O)COCc1ccco1 | -20%[8.59 µM] | -10%[8.59 µM]
O=C(O)c1[nH]n(-c2ccc(S(=O)(=O)O)cc2)c(=O)c1N=Nc1ccc(S(=O)(=O)O)cc1 | 4µM* | ?
CCOC(=O)CN[C@@H](C(=O)N1CC[C@H]1C(=O)NCc1ccc(/C(N)=N/O)cc1)C1CCCCC1 | -8% | -10%
C=CC[C@H]1C[C@H]2CC=CP(=O)(O2)O1 | -11% | -35%
CC(C)OC(=O)[C@H](C)NC(=O)N1CCc2nc(COc3ccccc3)c3c(c2C1)CO[C@@H](C)C3 | -31%[8.59 µM] | -36%[8.59 µM]
CCCCCCCCCCOCC(O)CN (configuration not stated) | 32µM* | ?
CCn1c(-c2nonc2N)nc2ccc(F)cc21 | -10% | ?
